Counter-ions that a name gives are not always drawn. ± gives the standard deviation of the averaged measurements. Whole data set: some 1,300 compounds, median “normalised cell viability” near 1, cut for the lowest 2% near 0.14. Shown is part of a subset that was picked to be rich in the lowest values.
System: V-C8 (BRCA2-deficient hamster cells)
Test: normalised cell viability (fraction of plate median); higher = more viable cells (less toxic)
Details: 5 µM
Method in brief: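 Hamster V-C8 cells with and without restored BRCA2 were exposed in 96-well plates to library drugs at 5 μM for 3 days (screen 1) or 6 days (screen 2). Cell viability was scored by resazurin assay, then median-plate normalised, averaging triplicate wells.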

| SMILES | normalised cell viability (treatment time: 3 days) | normalised cell viability (treatment time: 6 days) |
| --- | --- | --- |
| CCC1(C)CC(=O)NC(=O)C1 [Bemegride] | 0.925 ± 0.075 | 1.06 ± 0.055 |
| C[C@]12CC[C@H]3[C@@H](CCC4=CC(=O)CC[C@@H]43)[C@@H]1CC[C@@H]2O [Nandrolone] | 0.993 ± 0.11 | 1.02 ± 0.028 |
| CCCCCC[C@H]1C(=O)O[C@H](C)[C@H](NC(=O)c2cccc(NC=O)c2O)C(=O)O[C@@H](C)[C@@H]1OC(=O)CC(C)C [Antimycin A] | 0.152 ± 0.0026 | 0.12 ± 0.011 |
| C[CH2][Hg][S]c1ccccc1C(=O)[O-].[Na+] [Thimerosal] | 0.0995 ± 0.0026 | 0.126 ± 0.0061 |
| COc1cc([C@@H]2c3cc4c(cc3[C@H](O)[C@H]3COC(=O)[C@H]23)OCO4)cc(OC)c1OC [Podophyllotoxin] | 0.126 ± 0.01 | 0.143 ± 0.0037 |
| S=C(NC1CCCCC1)N1CCC(c2cnc[nH]2)CC1 [Thioperamide maleate] | 1 ± 0.018 | 1.02 ± 0.014 |
| Fc1ccc(C(OCCN2CCN(CCCc3ccccc3)CC2)c2ccc(F)cc2)cc1 | 0.159 ± 0.0052 | 0.182 ± 0.012 |
| C=C1[C@@H]2CC[C@H]3[C@]4(C)C[C@H](O[C@@H]5O[C@H](CO)[C@@H](OS(=O)(=O)O)[C@H](OS(=O)(=O)O)[C@H]5OC(=O)CC(C)C)C[C@@H](C(=O)O)[C@H]4CC[C@]3(C2)[C@@H]1O [Atractyloside potassium salt] | 1.05 ± 0.051 | 1.09 ± 0.079 |
| NCC(O)c1ccc(O)cc1 (racemic) [(+,-)-Octopamine hydrochloride] | 1.02 ± 0.083 | 1.1 ± 0.083 |
| C[N+]1(C)[C@@H]2CC[C@H]1C[C@@H](OC(=O)C(CO)c1ccccc1)C2 (stereo not given in full) [Methylatropine nitrate] | 1.11 ± 0.021 | 1.15 ± 0.091 |
| CC[C@@]1(O)C(=O)OCc2c1cc1n(c2=O)Cc2cc3ccccc3nc2-1 [Camptothecine (S,+)] | 0.148 ± 0.0039 | 0.109 ± 0.008 |
| CC1OC(OC2/C=C/C=C/C=C/C=C/CC/C=C/C=C/[C@H](C)[C@@H](O)[C@@H](C)[C@H](C)OC(=O)CC(O)CC(O)CC(O)CCC(O)C(O)C[C@]3(O)CC(O)C(C(=O)O)C(C2)O3)C(O)C(N)C1O (stereo not given in full) [Nystatine] | 1.06 ± 0.055 | 0.905 ± 0.084 |
| C[C@]12C[C@H]3S[C@H]3C[C@@H]1CC[C@@H]1[C@@H]2CC[C@]2(C)[C@@H](O)CC[C@@H]12 [Epitiostanol] | 1.04 ± 0.012 | 1.033 ± 0.01 |
| NC(=O)OCCCc1ccccc1 [Phenprobamate] | 1.14 ± 0.049 | 1.08 ± 0.15 |
| CN1C[C@H](CNC(=O)OCc2ccccc2)C[C@@H]2c3cccc4c3c(cn4C)C[C@H]21 [Metergoline] | 0.1447 ± 0.00066 | 0.133 ± 0.017 |
| C=C(C)[C@@H]1[C@H]2OC(=O)[C@@H]1[C@]1(O)C[C@H]3O[C@]34C(=O)O[C@H]2[C@]14C [Picrotoxinin] | 1.007 ± 0.0066 | 1.11 ± 0.061 |
| Oc1cc(Cl)ccc1Oc1ccc(Cl)cc1Cl [Triclosan] | 0.974 ± 0.022 | 1 ± 0.02 |
| CCN[C@@H](C)Cc1cccc(C(F)(F)F)c1 [Dexfenfluramine hydrochloride] | 0.908 ± 0.092 | 1.02 ± 0.074 |
| CN1C[C@H](C(=O)N[C@]2(C)O[C@@]3(O)[C@@H]4CCCN4C(=O)[C@H](Cc4ccccc4)N3C2=O)C[C@@H]2c3cccc4[nH]cc(c34)C[C@H]21 [Dihydroergotamine tartrate] | 1.06 ± 0.024 | 1.02 ± 0.12 |
| CN[C@@H]1[C@@H](O)[C@@H](O[C@@H]2[C@@H](O)[C@H](O[C@H]3O[C@H](CN)CC[C@H]3N)[C@@H](N)C[C@H]2N)OC[C@]1(C)O.CN[C@@H]1[C@@H](O)[C@@H](O[C@@H]2[C@@H](O)[C@H](O[C@H]3O[C@H]([C@@H](C)N)CC[C@H]3N)[C@@H](N)C[C@H]2N)OC[C@]1(C)O.CN[C@@H]1[C@@H](O)[C@@H](O[C@@H]2[C@@H](O)[C@H](O[C@H]3O[C@H]([C@@H](C)NC)CC[C@H]3N)[C@@H](N)C[C@H]2N)OC[C@]1(C)O [Gentamicine sulfate] | 0.961 ± 0.029 | 0.955 ± 0.039 |

| SMILES | normalised cell viability (treatment time: 3 days) | normalised cell viability (treatment time: 6 days) |
| --- | --- | --- |
| O=C(CCCN1CCC(n2c(=O)[nH]c3ccccc32)CC1)c1ccc(F)cc1 [Benperidol] | 0.93 ± 0.029 | 0.969 ± 0.083 |
| C[C@H](N)[C@H](O)c1ccc(O)c(O)c1 [Levonordefrin] | 1.05 ± 0.05 | 1.02 ± 0.028 |
| CCN(C(C)=O)c1cccc(-c2ccnc3c(C#N)cnn23)c1 [Zaleplon] | 1.13 ± 0.075 | 0.981 ± 0.063 |
| CCC(C)C1O[C@]2(C=C[C@@H]1C)C[C@@H]1CC(C/C=C(\C)[C@@H](OC3C[C@H](OC)[C@@H](OC4C[C@H](OC)[C@@H](O)[C@H](C)O4)[C@H](C)O3)[C@@H](C)/C=C/C=C3\COC4[C@H](O)C(C)=CC(C(=O)O1)[C@]34O)O2 (stereo not given in full) [Avermectin B1a] | 0.486 ± 0.016 | 0.475 ± 0.052 |
| CC[C@@]1([C@@H]2O[C@@H]([C@H]3O[C@@](O)(CO)[C@H](C)C[C@@H]3C)C[C@@H]2C)CC[C@H]([C@]2(C)CC[C@]3(C[C@H](O)[C@@H](C)[C@@H]([C@@H](C)[C@@H](OC)[C@H](C)C(=O)O)O3)O2)O1 [Monensin sodium salt] | 0.156 ± 0.0082 | 0.128 ± 0.0063 |
| C(#CCN1CCCC1)CN1CCCC1 [Tremorine dihydrochloride] | 1.09 ± 0.065 | 1.08 ± 0.06 |
| C[C@]12CC[C@@H]3c4ccc(OC(=O)N(CCCl)CCCl)cc4CC[C@H]3[C@@H]1CC[C@@H]2O [Estramustine] | 0.175 ± 0.019 | 0.213 ± 0.013 |
| C[N+](C)(C)CCCCCCCCCC[N+](C)(C)C [Decamethonium bromide] | 1.18 ± 0.34 | 1.019 ± 0.0077 |
| C[C@]12Cc3c[nH]nc3C[C@@H]1CC[C@@H]1[C@@H]2CC[C@@]2(C)[C@H]1CC[C@]2(C)O [Stanozolol] | 1.07 ± 0.064 | 1.06 ± 0.036 |
| COc1ccc(CN2CCNCC2)c(OC)c1OC [Trimetazidine dihydrochloride] | 1.05 ± 0.06 | 1.06 ± 0.023 |
| C[N+]1(C)CCCC(OC(=O)C(O)(c2ccccc2)c2ccccc2)C1 (stereo not given) [Mepenzolate bromide] | 0.974 ± 0.054 | 1.08 ± 0.059 |
| COc1ccc(CCN2CCC(Nc3nc4ccccc4n3Cc3ccc(F)cc3)CC2)cc1 [Astemizole] | 0.13 ± 0.0054 | 0.099 ± 0.003 |
| C[C@@H]1C[C@@H]([C@H](O)CC2CC(=O)NC(=O)C2)C(=O)[C@@H](C)C1 [Cycloheximide] | 0.132 ± 0.0063 | 0.142 ± 0.0068 |
| C[N+]1([O-])[C@@H]2C[C@@H](OC(=O)[C@H](CO)c3ccccc3)C[C@H]1[C@@H]1O[C@@H]12 (stereo not given in full) [Scopolamin-N-oxide hydrobromide] | 0.997 ± 0.074 | 0.945 ± 0.092 |
| C[C@@H]1O[C@@H](O[C@@H]2C=C3CC[C@@H]4[C@H](CC[C@]5(C)[C@@H](c6ccc(=O)oc6)CC[C@]45O)[C@@]3(C)CC2)[C@H](O)[C@H](O)[C@H]1O [Proscillaridin A] | 0.945 ± 0.013 | 0.908 ± 0.11 |
| CN1CCN(C(=O)OC2c3nccnc3C(=O)N2c2ccc(Cl)cn2)CC1 (stereo not given) [Zopiclone] | 1.11 ± 0.05 | 1.04 ± 0.061 |
| C=CCC1(CC(C)C)C(=O)NC(=O)NC1=O [Butalbital] | 1.1 ± 0.031 | 1.079 ± 0.0048 |
| CC(C)(C)NCC(O)c1ccccc1Cl (stereo not given) [Tulobuterol] | 1.07 ± 0.015 | 1.05 ± 0.086 |
| CO[C@]12C[C@@H](COC(=O)c3cncc(Br)c3)CN(C)[C@@H]1Cc1cn(C)c3cccc2c13 [Nicergoline] | 0.886 ± 0.074 | 0.994 ± 0.033 |
| C[C@]12CCC(=O)C=C1CC[C@@H]1[C@@H]2C(=O)C[C@]2(C)C(=O)CC[C@@H]12 [Adrenosterone] | 1.19 ± 0.085 | 1.11 ± 0.017 |

Source: the supplement of paper PMC6609913
